Measurements reported in PubChem BioAssay AID1578 (Sanford-Burnham Center for Chemical Genomics, 2009).
Screen size: about 290,000 compounds; about 3,000 (1%) were called active. Shown is part of a subset that was picked to be rich in actives. A number with no mark means an inactive call. Cut-off read from the data, not from the text of the source: active = inhibition mostly above about 36% (no sharp cut-off); inactive = mostly below about 34%.

Assay: inhibition of NOD1-driven NF-kB reporter – cell-based, luminescence, uHTS, primary screen (AID 1578);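 note: HEK-293T reporter cells stimulated with the NOD1 agonist gamma-tri-DAP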
Settings: NOD1-driven NF-kB luciferase reporter cells, at 4 µM, stronger effect = higher value

Row | SMILES | inhibition
1 | O=C(c1cc2ccccc2oc1=O)N(Cc1ccc2c(c1)OCO2)Cc1ccco1 | -2.2%
2 | Cc1cc(C(F)(F)F)c(C#N)c(SCC(=O)Nc2nc3ccccc3s2)n1 | -5.2%
3 | Cc1ccc(OCCCCNC2CCCC(C)C2C)c(C)c1 (configuration not stated) | -22.2%
4 | O=C(NNS(=O)(=O)c1ccccc1)c1ccc(F)cc1 | -11.4%
5 | O=C(NCCNC(=O)c1ccco1)c1ccco1 | 5%
6 | Cc1ccccc1C(=O)OCc1cnc(Cl)s1 | -8.8%
7 | O=[N+]([O-])c1cccc(-c2nnc(C34CC5CC(CC(C5)C3)C4)o2)c1 | 3.3%
8 | Cc1ccc(S(=O)(=O)N2CCCN(S(=O)(=O)C3CCS(=O)(=O)C3)CC2)cc1 (configuration not stated) | -14.1%
9 | COc1ccc(-c2c(NC(=O)c3ccco3)n(-c3ccccc3)nc(C)c2=O)cc1 | -7.7%
10 | Oc1ccc2oc3c(c2c1/C=N/n1cnnc1)CCCC3 | 59.5% (active)
11 | O=C(NCC(O)c1ccc([N+](=O)[O-])cc1)Nc1ccccc1 (configuration not stated) | -4.6%
12 | COc1ccccc1CNC(=O)c1cc(C(=O)CC(C)C)c[nH]1 | -11%
13 | Cc1cc(NC(=O)c2cccnc2)ccc1NC(=O)c1ccco1 | -65.2%
14 | COc1ccc(NC(=O)C(NC(=O)c2ccc(=O)[nH]c2)c2ccccc2)cc1 (configuration not stated) | -7.3%
15 | O=C(CCn1nc(-c2ccccc2)ccc1=O)N1CCN(c2ccccn2)CC1 | -14.7%
16 | CC1c2[nH]c3ccccc3c2C[C@H]2C(=O)N(CCO)CC(=O)N12 (some centres not stated) | -2.7%
17 | COc1cc(NC(=O)c2ccco2)c(OC)cc1NC(=O)CSc1ncc(-c2ccc(F)cc2)[nH]1 | -33.5%
18 | NC(=O)CC(NC(=O)Cc1ccc(Cl)cc1)c1ccc(NC2CCCCC2)c([N+](=O)[O-])c1 (configuration not stated) | -4.6%
19 | COC(=O)CSc1nnc(CNC(=O)c2cccs2)n1-c1cccc(C)c1 | -22.2%

Row | SMILES | inhibition
20 | COc1ccc(CCN2C(=NC(=O)C(C)C)SC3CS(=O)(=O)CC32)cc1OC (configuration not stated) | -10.6%
21 | CCn1c2c(c3cc(Br)ccc31)CCC/C2=N\O | 15.3%
22 | O=C(NCc1cccnc1)C1CCCN(S(=O)(=O)c2ccccc2)C1 (configuration not stated) | -13.3%
23 | CS(=O)(=O)N1CCN(c2ccccc2NC(=O)c2ccc(-c3ccc(Br)cc3)o2)CC1 | -21.7%
24 | CSc1ccc(/C=C2\CCn3c2nc2cc(C(=O)O)ccc2c3=O)cc1 | -1.6%
25 | O=C(N/N=C/C=C/c1ccccc1)c1cc(C2CC2)[nH]n1 | 0.1%
26 | CN(C)c1ccc(/C=C2\SC(=O)N(CCc3nnc(N)s3)C2=O)cc1 | 68% (active)
27 | COc1ccc2[nH]c(C(=O)Nc3ncc(C)cc3Br)cc2c1 | 1.8%
28 | N#Cc1cc([N+](=O)[O-])ccc1NC(=O)COC(=O)CC1CCCC1 | -12.2%
29 | Cc1ccc(CSc2nnc3ccc(-c4ccncc4)nn23)cc1 | -23.9%
30 | O=c1c(-c2ccc(Cl)cc2)c[nH]n1-c1ccccc1 | -5.7%
31 | O=C(CN1CCN(S(=O)(=O)c2ccc(Cl)cc2)CC1)c1ccc(O)c(O)c1 | -30.9%
32 | Cc1ccc(C2=NNC3(CCOC(C)(C)C3)S2)cc1 (configuration not stated) | 74.5% (active)
33 | O=Cc1c(NCCN2CCOCC2)c2ccccc2[nH]c1=O | 59.2% (active)
34 | Cc1nc2ccc(NC(=O)c3ccc(Cl)c(S(=O)(=O)N(C)c4ccccc4)c3)cc2s1 | 51.8%
35 | Cc1cc(C)cc(NC(=O)C2CCN(S(=O)(=O)c3ccc4c(c3)NC(=O)C(C)S4)CC2)c1 (configuration not stated) | -10.4%
36 | O=C(NCc1ccccc1)C1CCN(c2nc(-c3ccccc3)nc3c2CCC3)CC1 | 15.8%
37 | COc1ccc(/C=C2\SC(=S)N(CCC(=O)N3CCCCC3)C2=O)cc1 | 13.7%
38 | CC(NC(=O)CSc1ncn[nH]1)c1ccc(Cl)cc1Cl (configuration not stated) | -18%

Row | SMILES | inhibition
39 | CN1CCN(CC2(O)CCN(S(=O)(=O)c3ccc(Cl)cc3)CC2)CC1 | -21.7%
40 | CN(C)C(CNc1ncccn1)c1ccccc1 (configuration not stated) | -14.6%
41 | CCOc1ccc(CN(C)c2nc(-c3cccnc3)nc3ccccc23)cc1OC | 55.2% (active)
42 | Cc1ccc(CCCOC(=O)CN2CCCCC2)cc1 | -29.9%
43 | COc1ccc(/C=N/Nc2nc(-c3cccc(S(=O)(=O)N4CCCC4)c3)cs2)cc1OC | 52.7%
44 | Cc1nn(C)c(Nc2ccc(Br)cc2)c1Br | 44.9% (active)
45 | Cc1cc(-c2ccc(C)c(S(=O)(=O)NCc3ccc(OC(C)C)cc3)c2)on1 | -14.2%
46 | O=C(C#Cc1cccc([N+](=O)[O-])c1)c1ccccc1 | 55.8%
47 | O=C1c2[nH]nc(-c3ccccc3O)c2C(c2ccc(F)cc2)N1Cc1ccco1 (configuration not stated) | 53.4% (active)
48 | CNc1ccccc1C(=O)OC(C)C(=O)Nc1ccc(Cl)cn1 (configuration not stated) | 54.3% (active)
49 | O=C(NCCCN1CCOCC1)c1cccc(S(=O)(=O)Nc2cc(Cl)ccc2Cl)c1 | -34.3%
50 | CC(C)CCN1CCN(Cc2cccc3nonc23)CC1CCO (configuration not stated) | -23.9%
51 | CN1CCN(c2nc(-c3cccc([N+](=O)[O-])c3)nc3ccccc23)CC1 | -0.7%
52 | CCN(CC(=O)Nc1ccc2c(c1)OCCO2)S(=O)(=O)c1ccccc1 | -42.6%
53 | O=C(NCc1cn2ccccc2n1)c1ccco1 | 54% (active)
54 | CCCS(=O)(=O)N1CCC(C(=O)c2cccc(C(F)(F)F)c2)CC1 | -5.7%
55 | C=CCNc1sc(C(=O)c2ccccc2)c(N)c1-c1nc2ccccc2s1 | -19.4%
56 | Nc1c(-c2ccccc2)c(CSc2nc3ccccc3[nH]2)nn1-c1ccc(Cl)cc1 | 70.5%
57 | COCCn1c(C)cc(C(=O)COC(=O)c2ccc[nH]c2=O)c1C | 50.7%
